# Measured values taken from the supplement of paper PMC11001985.
# A number with no mark means an inactive call.
# Biological target: HSP90AA1 (UniProt P07900)
# Test: lysine labeling ratio R10:1 (500 µM / 50 µM probe), SILAC-ABPP in living cells; higher = lower intrinsic lysine reactivity toward the probe, active = 2 or less
# Settings: HeLa, probe concentrations 500 vs 50 µM
# Method: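 Living HeLa cells (SILAC light/heavy) in PBS at room temperature were labeled with 50 µM versus 500 µM of the lysine-reactive, reductant-cleavable probe OPA-S-S-alkyne (SILAC labeling time not stated). Probe-modified peptides were CuAAC-biotinylated, captured on neutravidin and eluted with DTT/IAA, then quantified by LC-MS/MS. R = median peptide ratio per lysine (500/50 µM), combined over 3 forward and 3 reverse SILAC replicates. Ratios are capped at 20; R < 2 = hyper-reactive.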
smiles,measurement,setting,value
C#CCNC(=O)CCSSCCC(=O)NCCc1ccc(C=O)c(C=O)c1,lysine labeling ratio R10:1,lysine site: K58,3.2
same,lysine labeling ratio R10:1,lysine site: K84,4.81
same,lysine labeling ratio R10:1,lysine site: K457,0.935 (active)
same,lysine labeling ratio R10:1,lysine site: K458,2.96
same,lysine labeling ratio R10:1,lysine site: K585,6.47
same,lysine labeling ratio R10:1,lysine site: K632,5.33
